# Several values for one entry are separate records, joined by “and”; a condition that tells them apart may be missing. Equal values may be shown once. Records with an inconclusive call do not appear. More than one record can exist for a structure, and the calls need not agree. Activity calls are given as the source filed them. The calls were made as follows, unless noted: active = hit-call score of the fitted dose curve at least 0.9, where 1 is the maximum; inactive = score below 0.9.
# Experiments:
# [1] = ACEA_ER_80hr: ACEA Biosciences xCELLigence Real-Time Cell Analysis on Estrogen Receptor Agonism for Proliferation (AID 2282667; active = hit-call score of the fitted dose curve at least 0.9, where 1 is the maximum); details: T47D proliferation, impedance (xCELLigence), 80 h
# Outline: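 T-47D cells monitored by electrical impedance (xCELLigence) with compound present throughout; 80 h timepoint, positive-direction fitting versus DMSO. Eight-point 1:4 dilutions from 100 uM final, duplicate plates.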
# [2] = APR_HepG2_CellCycleArrest_24hr: Apredica 24-hour HepG2 Assay for Cell Cycle Arrest (AID 2282905); details: imaging, actives raise or lower the signal;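 also: cell cycle arrest scored as ratio of 2N to 4N nuclear DNA content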
# Outline: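 Readout: Hoechst 33342 nuclear DNA content by high-content fluorescent imaging, six images/well, 20x. Human HepG2 liver cells, 24 hr compound exposure, 0.39–200 uM, final DMSO 0.5% v/v. Gain or loss fitted relative to DMSO baseline.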
# [3] = APR_HepG2_NuclearSize_24hr: Apredica 24-hour HepG2 Assay for Nuclear Size (AID 2282907); details: high-content imaging, actives raise or lower the signal
# Outline: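 Read-out: nuclear diameter from Hoechst 33342 (2 ug/mL) imaging of fixed HepG2 cells, 20x, six fields/well. Compounds ran at 0.39–200 uM for 24 hr, 0.5% DMSO final. Gain or loss was fitted bidirectionally relative to the DMSO baseline.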
# [4] = APR_HepG2_CellLoss_24hr: Apredica 24-hour HepG2 Assay for Cell Loss (AID 2282908); details: high-content imaging;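 as to AC50: fit in both directions so a hit may be cell loss or gain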
# Outline: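 Read-out: Hoechst 33342-stained nuclei counted by automated fluorescence imaging after formaldehyde fixation and Triton permeabilization. Ten concentrations, 0.39 to 200 uM, duplicate wells, 0.5% DMSO final. Gain or loss of signal fitted relative to DMSO baseline.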
# [5] = APR_HepG2_MicrotubuleCSK_24hr: Apredica 24-hour HepG2 Assay for Microtubule CSK Stabilty (AID 2282909); details: HepG2 microtubule cytoskeleton imaging, actives raise or lower the signal
# Outline: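 Read-out: alpha-tubulin immunofluorescence intensity by automated high-content imaging of fixed HepG2 cells after 24 h compound treatment. Ten concentrations, 0.39 to 200 uM, in duplicate; DMSO 0.5% v/v. Taxol positive control; DMSO-normalized bidirectional curve fitting.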
# [6] = APR_HepG2_MitoticArrest_24hr: Apredica 24-hour HepG2 Assay for Mitotic Arrest (AID 2282910); details: high-content imaging, actives raise or lower the signal
# Outline: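 Treatment lasted 24 hr in the human HepG2 line at 0.39–200 uM, solvent held at 0.5% DMSO. Fixed cells were stained with Hoechst 33342 and anti-phospho-histone H3, imaged at 20x, and analysed by gain- or loss-of-signal fitting against DMSO.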
# [7] = APR_HepG2_MitoMembPot_24hr: Apredica 24-hour HepG2 Assay for Mitochondrial Membrane Potential (AID 2282911); details: imaging, actives raise or lower the signal
# Outline: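 HepG2 cells exposed 24 h to 0.39–200 uM compounds in duplicate, 0.5% v/v DMSO final. MitoTracker Red CMXRos 250 nM loaded 30 min before formaldehyde fixation; high-content imaging at 20x, bidirectional fit versus DMSO.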
# [8] = APR_HepG2_MitoMass_24hr: Apredica 24-hour HepG2 Assay for Mitochondrial Mass (AID 2282912); details: high-content imaging, actives raise or lower the signal
# Outline: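 HepG2, 24 hr dosing, 10 concentrations 0.39–200 uM in duplicate, DMSO 0.5% final. MitoTracker Red CMXRos 250 nM, 30 min pre-fix; 3.7% formaldehyde fix. Imaging-based fluorescence intensity; gain/loss fit vs DMSO baseline.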
# [9] = APR_HepG2_p53Act_24hr: Apredica 24-hour HepG2 Assay for p53 Activation (AID 2282913); details: high-content imaging, actives raise or lower the signal;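 also: p53 protein immunofluorescence averaged per cell in HepG2 with Hoechst nuclei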
# Outline: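 HepG2 cells exposed 24 h to compounds at 0.39–200 uM in duplicate, 0.5% v/v DMSO final; fixed, permeabilized, stained with anti-p53 antibody and Hoechst 33342; fluorescence imaging; bidirectional curve fit versus DMSO.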
# [10] = APR_HepG2_CellCycleArrest_72hr: Apredica 72-hour HepG2 Assay for Cell Cycle Arrest (AID 2282914); details: high-content imaging, actives raise or lower the signal
# Outline: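 HepG2 cells exposed 72 h in duplicate to 0.39–200 uM compound, 0.5% DMSO final. Formaldehyde-fixed, Hoechst 33342-stained nuclei imaged at 20x, six fields per well; DNA content per valid cell quantified by cell-cycle image analysis, bidirectional fit versus DMSO.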
# [11] = APR_HepG2_CellLoss_72hr: Apredica 72-hour HepG2 Assay for Cell Loss (AID 2282915); details: high-content imaging
# Outline: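 HepG2 cells were exposed for 72 hr to compounds at 0.39–200 uM (ten concentrations, duplicate) in 0.5% v/v final DMSO. Nuclei were stained with Hoechst 33342 after 3.7% formaldehyde fixation, imaged at 20x, and counted; fits bidirectional versus DMSO.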
# [12] = APR_HepG2_P-H2AX_72hr: Apredica 72-hour HepG2 Assay for H2AX Phosphorylation (AID 2282916); details: imaging, actives raise or lower the signal;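 also: phospho-histone H2A.x immunostain intensity per cell marking DNA damage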
# Outline: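 Readout: phospho-H2A.x immunofluorescence (FITC secondary) plus Hoechst nuclear stain, high-content imaging at 20x, six fields/well. HepG2, 72 hr compound exposure, 0.39–200 uM, final DMSO 0.5% v/v. Gain or loss fitted relative to DMSO baseline.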
# [13] = APR_HepG2_MitoMembPot_72hr: Apredica 72-hour HepG2 Assay for Mitochondrial Membrane Potential (AID 2282917); details: imaging, actives raise or lower the signal
# Outline: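 HepG2 cells exposed 72 h to compounds at 0.39–200 uM (0.5% v/v DMSO, duplicates); MitoTracker Red CMXRos 250 nM loaded 30 min before 3.7% formaldehyde fixation, imaged by HCS fluorescence. Bidirectional fit versus DMSO.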
# [14] = APR_HepG2_MitoticArrest_72hr: Apredica 72-hour HepG2 Assay for Mitotic Arrest (AID 2282918); details: high-content imaging, actives raise or lower the signal
# Outline: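 HepG2 cells treated 72 h at 0.39–200 uM, 0.5% DMSO final; formaldehyde-fixed, stained with Hoechst 33342 and phospho-histone H3 antibody, imaged by high-content fluorescence; bidirectional fit versus DMSO.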
# [15] = APR_HepG2_MicrotubuleCSK_72hr: Apredica 72-hour HepG2 Assay for Microtubule CSK Stabilty (AID 2282919); details: HepG2 microtubule cytoskeleton, high-content imaging, actives raise or lower the signal
# Outline: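 Ten-point dosing (0.39–200 uM, 0.5% DMSO) of HepG2 for 72 hr, with taxol as the cytoskeletal positive control. The cells were formaldehyde-fixed and then stained with alpha-tubulin/Cy5 and Hoechst. Imaging at 20x used a −2 um Z offset for tubulin.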
# [16] = APR_HepG2_P-H2AX_24hr: Apredica 24-hour HepG2 Assay for H2AX Phosphorylation (AID 2282920); details: high-content imaging, actives raise or lower the signal
# Outline: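 HepG2 cells dosed 24 h at 0.39–200 uM (10 points, duplicate, 0.5% DMSO final). Formaldehyde-fixed and permeabilized, then immunostained for phospho-H2A.x with Hoechst. Fluorescence quantified by high-content imaging, fitted bidirectionally versus DMSO.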
# [17] = APR_HepG2_StressKinase_72hr: Apredica 72-hour HepG2 Assay for Stress Kinase (AID 2282921); details: HepG2 stress kinase (phospho-c-Jun) imaging, actives raise or lower the signal
# Outline: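 Phospho-c-Jun immunofluorescence measured by high-content imaging at 20x, six fields per well; bidirectional curve fitting against DMSO as baseline. Dosing: 0.39–200 uM, 72 h, 0.5% DMSO final.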
# [18] = APR_HepG2_StressKinase_24hr: Apredica 24-hour HepG2 Assay for Stress Kinase (AID 2282922); details: HepG2 stress kinase (phospho-c-Jun) imaging, actives raise or lower the signal
# Outline: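 After 24 hr compound treatment (up to 200 uM, final DMSO 0.5% v/v), HepG2 cells are fixed and multiplex-labeled; phospho-c-Jun intensity is captured by high-content fluorescence imaging and analyzed relative to DMSO.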
# [19] = APR_HepG2_p53Act_72hr: Apredica 72-hour HepG2 Assay for p53 Activation (AID 2282923); details: high-content imaging, actives raise or lower the signal;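 also: average cellular p53 protein immunofluorescence intensity in HepG2 cells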
# Outline: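 Readout: p53 immunofluorescence quantified by automated high-content imaging at 20x, six fields per well, nuclei located via Hoechst. Dosing ran 72 hr over ten concentrations from 0.39 to 200 uM; bidirectional curve fitting against DMSO baseline.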
# [20] = APR_HepG2_MitoMass_72hr: Apredica 72-hour HepG2 Assay for Mitochondrial Mass (AID 2282924); details: high-content imaging, actives raise or lower the signal;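 also: MitoTracker Red CMXRos stain intensity per cell imaged as mitochondrial mass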
# Outline: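 Steps: treat HepG2 72 hr (0.39–200 uM, duplicate wells); load MitoTracker Red CMXRos, 250 nM, 30 min; fix with 3.7% formaldehyde, permeabilise with 0.5% Triton X-100; capture images, nuclei via Hoechst 33342; fit bidirectionally against DMSO.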
structure (smiles),measurement,setting,value
CN(C)C=O,outcome,[1],inactive
same,outcome,[2],inactive
same,outcome,[3],inactive
same,outcome,[4],inactive
same,outcome,[5],inactive
same,outcome,[6],inactive
same,outcome,[7],inactive
same,outcome,[8],inactive
same,outcome,[9],inactive
same,outcome,[10],inactive
same,outcome,[11],inactive
same,outcome,[12],inactive
same,outcome,[13],inactive
same,outcome,[14],inactive
same,outcome,[15],inactive
same,outcome,[16],inactive
same,outcome,[17],inactive
same,outcome,[18],inactive
same,outcome,[19],inactive
same,outcome,[20],inactive
OCCC(F)(F)C(F)(F)C(F)(F)C(F)(F)C(F)(F)C(F)(F)C(F)(F)C(F)(F)F,outcome,[1],inactive
same,AC50,[2],17.6 µM (active)
same,AC50,[3],75 µM (active)
same,AC50,[4],27.8 µM (active)
same,AC50,[5],23.1 µM (active)
same,AC50,[6],24.1 µM (active)
same,outcome,[7],inactive
same,AC50,[8],29.9 µM (active)
same,AC50,[9],25.1 µM (active)
same,AC50,[10],14.7 µM (active)
same,AC50,[11],34.8 µM (active)
same,AC50,[12],29.7 µM (active)
same,outcome,[13],inactive
same,AC50,[14],21.8 µM (active)
same,outcome,[15],inactive
same,AC50,[16],26.8 µM (active)
same,outcome,[17],inactive
same,AC50,[18],29.2 µM (active)
same,AC50,[19],29.5 µM (active)
same,AC50,[20],102 µM (active)
CC(C)(C)CC(C)(C)c1ccc(O)c(-n2nc3ccccc3n2)c1,outcome,[1],inactive
same,AC50,[2],36.9 µM (active)
same,outcome,[3],inactive
same,AC50,[4],57.1 µM (active)
same,outcome,[5],inactive
same,AC50,[6],48.9 µM (active)
same,AC50,[7],50.6 µM (active)
same,outcome,[8],inactive
same,AC50,[9],62.6 µM (active)
same,AC50,[10],26.2 µM (active)
same,AC50,[11],65.5 µM (active)
same,AC50,[12],61.7 µM (active)
same,outcome,[13],inactive
same,AC50,[14],35.6 µM (active)
same,AC50,[15],47.9 µM (active)
same,AC50,[16],78.4 µM (active)
same,outcome,[17],inactive
same,outcome,[18],inactive
same,AC50,[19],19 µM (active)
same,AC50,[20],42.8 µM (active)
CC(O)C(=O)O (centres undefined),outcome,[1],inactive
COC(=O)CCCCC(=O)OC,outcome,[1],inactive
same,outcome,[2],inactive
same,outcome,[3],inactive
same,outcome,[4],inactive
same,outcome,[5],inactive
same,outcome,[6],inactive
same,outcome,[7],inactive
same,outcome,[8],inactive
same,outcome,[9],inactive
same,outcome,[10],inactive
same,outcome,[11],inactive
same,outcome,[12],inactive
same,outcome,[13],inactive
same,outcome,[14],inactive
same,outcome,[15],inactive
same,outcome,[16],inactive
same,outcome,[17],inactive
same,outcome,[18],inactive
same,outcome,[19],inactive
same,outcome,[20],inactive
CCCCCCCCCCCCCC[N+](C)(C)C,AC50,[1],128 nM (active) and 101 nM (active)
O=C1OC2(c3ccccc31)c1cc(Br)c(O)c(Br)c1Oc1c2cc(Br)c(O)c1Br,AC50,[1],20.5 µM (active)
same,outcome,[1],inactive
CCc1nn(C2CCCCC2)c2cc(C3(C#N)CCC(C(=O)O)CC3)ccc12 (centres undefined),outcome,[1],inactive
same,outcome,[2],inactive
same,outcome,[3],inactive
same,outcome,[4],inactive
same,outcome,[5],inactive
same,outcome,[6],inactive
same,outcome,[7],inactive
same,outcome,[8],inactive
same,outcome,[9],inactive
same,outcome,[10],inactive
same,AC50,[11],33.3 µM (active)
same,AC50,[12],84 µM (active)
same,outcome,[13],inactive
same,AC50,[14],80.7 µM (active)
same,outcome,[15],inactive
same,outcome,[16],inactive
same,outcome,[17],inactive
same,outcome,[18],inactive
same,AC50,[19],97.7 µM (active)
same,outcome,[20],inactive
